In ChEMBL document CHEMBL1961873, “Compounds: GSK PKIS; Assays: Nanosyn kinase panel” (2012):

Legend:
[1] = target: T1, Inhibitor of nuclear factor kappa-B kinase subunit epsilon (Homo sapiens) (UniProt Q14164); conditions: at 1 µM;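 also: reported values are averaged percent inhibition figures against human IKKε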
T1 sequence (whole entry): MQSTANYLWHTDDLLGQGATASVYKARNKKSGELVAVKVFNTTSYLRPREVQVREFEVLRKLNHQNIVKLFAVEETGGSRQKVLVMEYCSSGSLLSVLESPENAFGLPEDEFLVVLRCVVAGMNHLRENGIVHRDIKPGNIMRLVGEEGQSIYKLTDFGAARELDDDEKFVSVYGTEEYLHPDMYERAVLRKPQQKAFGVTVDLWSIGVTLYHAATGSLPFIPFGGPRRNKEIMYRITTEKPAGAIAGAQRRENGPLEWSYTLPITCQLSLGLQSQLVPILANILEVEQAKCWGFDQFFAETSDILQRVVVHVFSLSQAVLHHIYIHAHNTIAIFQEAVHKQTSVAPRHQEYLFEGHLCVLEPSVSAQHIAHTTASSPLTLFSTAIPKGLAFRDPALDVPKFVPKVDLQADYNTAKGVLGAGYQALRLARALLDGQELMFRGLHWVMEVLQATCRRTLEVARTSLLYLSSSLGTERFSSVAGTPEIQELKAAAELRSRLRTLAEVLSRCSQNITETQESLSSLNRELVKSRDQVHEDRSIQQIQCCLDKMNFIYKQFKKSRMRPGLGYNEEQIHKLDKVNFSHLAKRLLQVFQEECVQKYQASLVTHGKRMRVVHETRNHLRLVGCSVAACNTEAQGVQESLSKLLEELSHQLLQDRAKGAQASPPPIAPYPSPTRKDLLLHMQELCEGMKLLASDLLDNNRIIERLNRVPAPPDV

[2] = target: T2, Serine/threonine-protein kinase Nek1 (Homo sapiens) (UniProt Q96PY6); conditions: at 0.1 µM
T2 sequence (whole entry): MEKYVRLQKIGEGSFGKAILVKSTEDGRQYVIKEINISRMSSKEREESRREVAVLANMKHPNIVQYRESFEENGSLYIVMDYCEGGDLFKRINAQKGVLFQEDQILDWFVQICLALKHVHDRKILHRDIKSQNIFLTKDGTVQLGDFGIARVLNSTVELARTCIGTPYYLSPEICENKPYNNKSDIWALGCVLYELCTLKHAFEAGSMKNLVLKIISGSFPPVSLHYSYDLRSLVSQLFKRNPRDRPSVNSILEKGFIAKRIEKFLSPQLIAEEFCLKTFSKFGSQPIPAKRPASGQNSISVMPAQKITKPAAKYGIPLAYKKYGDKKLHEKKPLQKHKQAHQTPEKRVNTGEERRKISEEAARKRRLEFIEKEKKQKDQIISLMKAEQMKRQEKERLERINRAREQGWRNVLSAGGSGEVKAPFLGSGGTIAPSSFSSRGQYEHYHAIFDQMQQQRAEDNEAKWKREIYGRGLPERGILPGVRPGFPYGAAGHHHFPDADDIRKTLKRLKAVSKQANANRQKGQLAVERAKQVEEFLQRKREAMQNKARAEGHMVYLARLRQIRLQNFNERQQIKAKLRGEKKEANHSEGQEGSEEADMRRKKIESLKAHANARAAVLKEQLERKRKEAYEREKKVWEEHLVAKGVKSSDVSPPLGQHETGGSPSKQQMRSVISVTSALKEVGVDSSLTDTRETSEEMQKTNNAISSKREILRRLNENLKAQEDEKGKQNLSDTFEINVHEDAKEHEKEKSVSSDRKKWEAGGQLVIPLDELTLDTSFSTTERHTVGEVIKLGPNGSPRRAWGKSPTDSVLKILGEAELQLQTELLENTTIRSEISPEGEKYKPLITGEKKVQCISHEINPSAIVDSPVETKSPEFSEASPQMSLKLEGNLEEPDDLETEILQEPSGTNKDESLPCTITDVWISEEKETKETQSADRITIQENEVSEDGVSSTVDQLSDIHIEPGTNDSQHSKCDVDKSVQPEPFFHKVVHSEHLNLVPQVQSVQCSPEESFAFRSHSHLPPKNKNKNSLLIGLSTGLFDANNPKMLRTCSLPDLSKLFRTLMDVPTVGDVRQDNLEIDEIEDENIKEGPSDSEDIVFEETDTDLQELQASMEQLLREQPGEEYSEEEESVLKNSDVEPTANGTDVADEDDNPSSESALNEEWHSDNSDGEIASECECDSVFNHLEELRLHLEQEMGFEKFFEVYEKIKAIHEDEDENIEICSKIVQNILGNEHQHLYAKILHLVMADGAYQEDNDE

[3] = target: T2, Serine/threonine-protein kinase Nek1 (Homo sapiens); conditions: at 1 µM
[4] = target: T3, Serine/threonine-protein kinase Nek2 (Homo sapiens) (UniProt P51955); conditions: at 0.1 µM
T3 sequence (whole entry): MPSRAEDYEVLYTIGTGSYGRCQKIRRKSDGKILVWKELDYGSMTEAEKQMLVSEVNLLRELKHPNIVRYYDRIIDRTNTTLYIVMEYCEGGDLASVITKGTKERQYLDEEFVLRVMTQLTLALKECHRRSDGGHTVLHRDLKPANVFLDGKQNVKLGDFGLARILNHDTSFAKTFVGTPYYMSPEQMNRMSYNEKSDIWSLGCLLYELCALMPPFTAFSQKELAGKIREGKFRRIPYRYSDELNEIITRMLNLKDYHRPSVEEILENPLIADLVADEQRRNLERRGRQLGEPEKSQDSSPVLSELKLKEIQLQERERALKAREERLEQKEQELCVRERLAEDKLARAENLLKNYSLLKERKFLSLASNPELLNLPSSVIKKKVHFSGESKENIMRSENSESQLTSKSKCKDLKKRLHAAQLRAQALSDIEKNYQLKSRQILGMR

[5] = target: T3, Serine/threonine-protein kinase Nek2 (Homo sapiens); conditions: at 1 µM
[6] = target: Serine/threonine-protein kinase Nek6 (Homo sapiens) (UniProt Q9HC98); conditions: at 0.1 µM
[7] = target: Serine/threonine-protein kinase Nek6 (Homo sapiens) (UniProt Q9HC98); conditions: at 1 µM
[8] = target: Serine/threonine-protein kinase Nek7 (Homo sapiens) (UniProt Q8TDX7); conditions: at 0.1 µM
[9] = target: Serine/threonine-protein kinase Nek7 (Homo sapiens) (UniProt Q8TDX7); conditions: at 1 µM
[10] = target: T4, Serine/threonine-protein kinase Nek9 (Homo sapiens) (UniProt Q8TD19); conditions: at 0.1 µM
T4 sequence (whole entry): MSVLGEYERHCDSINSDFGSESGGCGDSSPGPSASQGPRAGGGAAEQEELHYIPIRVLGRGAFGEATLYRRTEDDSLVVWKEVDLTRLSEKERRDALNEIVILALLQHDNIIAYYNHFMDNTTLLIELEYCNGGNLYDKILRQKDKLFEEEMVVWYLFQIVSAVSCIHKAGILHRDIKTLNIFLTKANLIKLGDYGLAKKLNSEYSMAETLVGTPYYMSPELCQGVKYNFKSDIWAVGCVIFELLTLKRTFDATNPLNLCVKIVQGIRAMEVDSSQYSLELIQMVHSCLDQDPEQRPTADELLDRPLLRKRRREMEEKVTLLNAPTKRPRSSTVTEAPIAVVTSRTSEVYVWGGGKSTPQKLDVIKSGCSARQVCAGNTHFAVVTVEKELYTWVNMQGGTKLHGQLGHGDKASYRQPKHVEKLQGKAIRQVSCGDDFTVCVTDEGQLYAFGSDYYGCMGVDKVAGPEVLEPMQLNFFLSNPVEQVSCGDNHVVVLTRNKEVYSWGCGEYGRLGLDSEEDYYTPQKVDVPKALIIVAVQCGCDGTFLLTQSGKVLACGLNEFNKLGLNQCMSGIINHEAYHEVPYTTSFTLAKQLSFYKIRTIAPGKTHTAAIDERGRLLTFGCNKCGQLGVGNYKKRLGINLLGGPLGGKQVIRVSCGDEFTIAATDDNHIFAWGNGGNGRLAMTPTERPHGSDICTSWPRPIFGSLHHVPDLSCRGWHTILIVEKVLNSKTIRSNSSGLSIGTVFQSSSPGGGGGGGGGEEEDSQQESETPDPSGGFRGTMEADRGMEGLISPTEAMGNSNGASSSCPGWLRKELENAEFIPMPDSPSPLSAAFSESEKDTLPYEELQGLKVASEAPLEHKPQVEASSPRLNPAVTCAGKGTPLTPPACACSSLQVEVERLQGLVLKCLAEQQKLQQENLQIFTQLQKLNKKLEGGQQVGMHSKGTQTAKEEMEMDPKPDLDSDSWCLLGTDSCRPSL

[11] = target: T4, Serine/threonine-protein kinase Nek9 (Homo sapiens); conditions: at 1 µM
[12] = target: Serine/threonine-protein kinase PLK1 (Homo sapiens) (UniProt P53350); conditions: at 0.1 µM
[13] = target: Serine/threonine-protein kinase PLK1 (Homo sapiens) (UniProt P53350); conditions: at 1 µM
[14] = target: T5, Dual specificity protein kinase TTK (Homo sapiens) (UniProt P33981); conditions: at 0.1 µM
T5 sequence (whole entry): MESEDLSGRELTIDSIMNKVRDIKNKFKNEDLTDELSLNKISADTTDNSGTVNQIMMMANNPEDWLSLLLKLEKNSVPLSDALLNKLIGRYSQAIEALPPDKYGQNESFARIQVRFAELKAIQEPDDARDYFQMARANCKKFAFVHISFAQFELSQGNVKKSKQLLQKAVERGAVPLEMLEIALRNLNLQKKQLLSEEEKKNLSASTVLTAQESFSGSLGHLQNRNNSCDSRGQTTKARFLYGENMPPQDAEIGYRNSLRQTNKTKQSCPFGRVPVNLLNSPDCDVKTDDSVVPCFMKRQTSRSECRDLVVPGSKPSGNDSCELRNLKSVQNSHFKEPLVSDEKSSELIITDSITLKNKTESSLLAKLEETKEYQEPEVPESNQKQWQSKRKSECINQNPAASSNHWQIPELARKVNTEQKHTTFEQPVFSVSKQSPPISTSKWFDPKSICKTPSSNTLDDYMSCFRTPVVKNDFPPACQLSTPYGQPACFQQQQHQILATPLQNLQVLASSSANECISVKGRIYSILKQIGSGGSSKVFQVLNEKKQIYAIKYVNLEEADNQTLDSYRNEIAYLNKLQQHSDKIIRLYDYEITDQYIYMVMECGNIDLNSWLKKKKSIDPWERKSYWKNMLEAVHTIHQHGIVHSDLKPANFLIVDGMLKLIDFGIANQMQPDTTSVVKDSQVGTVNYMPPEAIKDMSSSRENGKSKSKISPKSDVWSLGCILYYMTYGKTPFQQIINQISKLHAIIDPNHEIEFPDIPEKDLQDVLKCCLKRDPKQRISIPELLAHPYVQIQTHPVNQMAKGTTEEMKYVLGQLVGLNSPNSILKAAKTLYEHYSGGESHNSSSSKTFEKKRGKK

[15] = tested on: T6, Receptor-type tyrosine-protein kinase FLT3 (Homo sapiens), P36888 [D835Y]; conditions: at 1 µM
T6 sequence (whole entry): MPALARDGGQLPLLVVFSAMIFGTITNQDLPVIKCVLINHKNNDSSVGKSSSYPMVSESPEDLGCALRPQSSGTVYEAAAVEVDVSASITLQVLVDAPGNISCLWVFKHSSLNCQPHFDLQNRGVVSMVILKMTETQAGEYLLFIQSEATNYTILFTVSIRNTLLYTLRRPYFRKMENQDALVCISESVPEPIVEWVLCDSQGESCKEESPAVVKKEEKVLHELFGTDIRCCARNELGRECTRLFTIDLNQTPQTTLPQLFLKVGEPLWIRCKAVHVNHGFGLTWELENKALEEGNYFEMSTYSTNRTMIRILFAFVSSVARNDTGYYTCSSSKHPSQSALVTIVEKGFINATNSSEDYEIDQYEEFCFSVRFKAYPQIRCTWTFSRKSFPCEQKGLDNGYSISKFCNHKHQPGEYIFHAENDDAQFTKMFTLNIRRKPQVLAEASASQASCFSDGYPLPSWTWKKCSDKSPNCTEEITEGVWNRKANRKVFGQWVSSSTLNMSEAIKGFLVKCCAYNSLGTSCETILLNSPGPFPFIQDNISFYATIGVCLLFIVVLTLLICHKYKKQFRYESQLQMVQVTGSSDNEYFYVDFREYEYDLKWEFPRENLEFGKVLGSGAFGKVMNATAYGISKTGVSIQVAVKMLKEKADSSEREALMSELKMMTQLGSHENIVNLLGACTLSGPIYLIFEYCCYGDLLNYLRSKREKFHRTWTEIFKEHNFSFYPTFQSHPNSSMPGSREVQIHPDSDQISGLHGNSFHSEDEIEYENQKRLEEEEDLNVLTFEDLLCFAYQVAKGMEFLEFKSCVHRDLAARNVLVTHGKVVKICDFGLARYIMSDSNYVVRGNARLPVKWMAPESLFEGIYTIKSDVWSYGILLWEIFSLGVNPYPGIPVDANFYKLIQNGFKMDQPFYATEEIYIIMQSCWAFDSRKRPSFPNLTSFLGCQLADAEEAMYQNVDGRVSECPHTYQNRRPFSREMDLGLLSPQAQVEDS

[16] = target: Vascular endothelial growth factor receptor 3 (Homo sapiens) (UniProt P35916); conditions: at 0.1 µM
[17] = target: Vascular endothelial growth factor receptor 3 (Homo sapiens) (UniProt P35916); conditions: at 1 µM
[18] = target: Macrophage colony-stimulating factor 1 receptor (Homo sapiens) (UniProt P07333); conditions: at 0.1 µM
[19] = target: Macrophage colony-stimulating factor 1 receptor (Homo sapiens) (UniProt P07333); conditions: at 1 µM
[20] = target: Tyrosine-protein kinase Fyn (Homo sapiens) (UniProt P06241); conditions: at 0.1 µM
Sequence of Tyrosine-protein kinase Fyn (Homo sapiens) (P06241 2-537 limits assumed): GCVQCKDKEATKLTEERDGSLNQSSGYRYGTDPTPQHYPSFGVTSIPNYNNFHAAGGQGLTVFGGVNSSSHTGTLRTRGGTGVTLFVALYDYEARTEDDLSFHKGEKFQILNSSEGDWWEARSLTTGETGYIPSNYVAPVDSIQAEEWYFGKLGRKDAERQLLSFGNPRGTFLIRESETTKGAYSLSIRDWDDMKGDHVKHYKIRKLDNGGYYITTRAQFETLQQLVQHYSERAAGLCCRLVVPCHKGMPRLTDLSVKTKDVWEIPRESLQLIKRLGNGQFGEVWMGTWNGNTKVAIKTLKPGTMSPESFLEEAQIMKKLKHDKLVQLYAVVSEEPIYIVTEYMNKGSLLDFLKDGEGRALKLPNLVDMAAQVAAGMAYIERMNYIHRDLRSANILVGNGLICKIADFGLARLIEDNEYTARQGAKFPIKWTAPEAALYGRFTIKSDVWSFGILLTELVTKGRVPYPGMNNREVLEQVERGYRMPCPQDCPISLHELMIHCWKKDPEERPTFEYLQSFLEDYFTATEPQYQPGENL

Sequence of Serine/threonine-protein kinase Nek7 (Homo sapiens) (Q8TDX7 whole entry, looked up): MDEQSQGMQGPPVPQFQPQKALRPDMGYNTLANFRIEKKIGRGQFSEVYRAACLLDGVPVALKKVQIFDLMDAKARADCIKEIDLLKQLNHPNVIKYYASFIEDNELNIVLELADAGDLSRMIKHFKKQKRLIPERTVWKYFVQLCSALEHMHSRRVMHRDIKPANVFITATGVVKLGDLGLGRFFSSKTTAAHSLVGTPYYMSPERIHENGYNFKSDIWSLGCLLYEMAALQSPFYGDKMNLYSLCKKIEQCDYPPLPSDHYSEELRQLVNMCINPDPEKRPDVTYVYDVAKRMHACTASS
Sequence of Serine/threonine-protein kinase Nek6 (Homo sapiens) (Q9HC98 whole entry): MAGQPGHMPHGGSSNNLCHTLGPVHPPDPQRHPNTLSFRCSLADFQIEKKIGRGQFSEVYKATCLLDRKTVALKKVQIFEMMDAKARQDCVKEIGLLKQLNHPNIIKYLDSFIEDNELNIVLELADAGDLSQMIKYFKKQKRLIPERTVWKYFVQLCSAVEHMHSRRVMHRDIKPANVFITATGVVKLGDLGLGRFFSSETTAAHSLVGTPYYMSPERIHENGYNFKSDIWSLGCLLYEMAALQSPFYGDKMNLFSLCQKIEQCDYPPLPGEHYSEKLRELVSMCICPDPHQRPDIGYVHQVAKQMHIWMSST
Sequence of Macrophage colony-stimulating factor 1 receptor (Homo sapiens) (P07333 whole entry): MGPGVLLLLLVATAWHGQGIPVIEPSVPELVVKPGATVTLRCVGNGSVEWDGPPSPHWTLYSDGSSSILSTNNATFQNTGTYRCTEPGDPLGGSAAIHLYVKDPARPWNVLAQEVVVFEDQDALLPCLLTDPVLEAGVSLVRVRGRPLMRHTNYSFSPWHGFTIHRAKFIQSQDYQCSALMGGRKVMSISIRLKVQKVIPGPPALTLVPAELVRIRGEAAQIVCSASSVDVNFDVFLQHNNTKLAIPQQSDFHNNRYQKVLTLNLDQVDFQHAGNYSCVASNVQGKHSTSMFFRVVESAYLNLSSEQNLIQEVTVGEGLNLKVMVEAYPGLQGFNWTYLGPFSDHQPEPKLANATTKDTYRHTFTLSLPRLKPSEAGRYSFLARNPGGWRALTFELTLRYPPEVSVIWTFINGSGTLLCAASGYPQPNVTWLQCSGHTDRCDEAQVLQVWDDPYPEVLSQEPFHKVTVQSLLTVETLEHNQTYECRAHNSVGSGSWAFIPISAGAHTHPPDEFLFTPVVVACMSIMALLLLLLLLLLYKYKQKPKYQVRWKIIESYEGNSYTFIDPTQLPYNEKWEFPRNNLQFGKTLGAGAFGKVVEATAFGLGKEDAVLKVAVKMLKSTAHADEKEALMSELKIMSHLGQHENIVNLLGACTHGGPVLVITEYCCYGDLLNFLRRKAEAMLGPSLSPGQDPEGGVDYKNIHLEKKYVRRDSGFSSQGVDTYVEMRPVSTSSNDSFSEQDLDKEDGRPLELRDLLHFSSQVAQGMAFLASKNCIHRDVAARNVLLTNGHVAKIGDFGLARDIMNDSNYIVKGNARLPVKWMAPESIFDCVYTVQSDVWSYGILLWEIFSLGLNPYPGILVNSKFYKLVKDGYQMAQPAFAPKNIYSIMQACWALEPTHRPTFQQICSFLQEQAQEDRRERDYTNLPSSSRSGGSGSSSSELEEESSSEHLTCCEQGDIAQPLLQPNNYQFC
Sequence of Vascular endothelial growth factor receptor 3 (Homo sapiens) (P35916 whole entry): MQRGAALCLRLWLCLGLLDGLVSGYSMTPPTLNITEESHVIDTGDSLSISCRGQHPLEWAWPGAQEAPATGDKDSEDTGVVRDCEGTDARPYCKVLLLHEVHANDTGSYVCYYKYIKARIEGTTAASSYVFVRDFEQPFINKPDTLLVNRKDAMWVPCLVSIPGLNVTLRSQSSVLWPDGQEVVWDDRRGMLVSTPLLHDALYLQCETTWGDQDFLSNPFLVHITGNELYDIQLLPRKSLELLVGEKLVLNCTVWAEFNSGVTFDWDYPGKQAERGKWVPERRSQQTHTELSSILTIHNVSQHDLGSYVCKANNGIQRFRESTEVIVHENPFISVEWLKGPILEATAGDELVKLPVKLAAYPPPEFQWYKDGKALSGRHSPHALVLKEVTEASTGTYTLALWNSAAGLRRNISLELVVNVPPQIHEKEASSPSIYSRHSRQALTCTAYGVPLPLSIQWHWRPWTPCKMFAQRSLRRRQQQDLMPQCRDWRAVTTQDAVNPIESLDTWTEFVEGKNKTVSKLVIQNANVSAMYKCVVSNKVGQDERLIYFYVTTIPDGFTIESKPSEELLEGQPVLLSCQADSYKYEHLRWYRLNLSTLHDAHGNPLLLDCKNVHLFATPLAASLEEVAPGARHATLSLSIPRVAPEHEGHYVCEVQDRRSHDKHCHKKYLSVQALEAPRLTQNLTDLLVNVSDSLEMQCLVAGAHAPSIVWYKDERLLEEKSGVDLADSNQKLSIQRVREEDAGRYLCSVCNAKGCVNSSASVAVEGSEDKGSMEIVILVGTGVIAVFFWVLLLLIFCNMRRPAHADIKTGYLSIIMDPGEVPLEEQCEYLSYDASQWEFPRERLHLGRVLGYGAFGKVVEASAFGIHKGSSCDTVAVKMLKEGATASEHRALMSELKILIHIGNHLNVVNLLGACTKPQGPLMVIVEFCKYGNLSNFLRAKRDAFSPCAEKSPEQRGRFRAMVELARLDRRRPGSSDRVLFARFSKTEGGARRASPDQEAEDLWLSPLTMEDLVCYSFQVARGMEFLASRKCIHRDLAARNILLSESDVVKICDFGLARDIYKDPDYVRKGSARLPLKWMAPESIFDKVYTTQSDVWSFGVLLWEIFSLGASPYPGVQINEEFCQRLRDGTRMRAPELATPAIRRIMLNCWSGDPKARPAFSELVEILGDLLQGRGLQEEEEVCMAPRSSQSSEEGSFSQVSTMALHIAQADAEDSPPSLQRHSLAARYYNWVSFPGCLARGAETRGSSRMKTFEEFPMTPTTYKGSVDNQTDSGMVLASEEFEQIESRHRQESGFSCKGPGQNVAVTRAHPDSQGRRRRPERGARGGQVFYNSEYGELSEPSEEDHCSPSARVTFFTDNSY
Sequence of Serine/threonine-protein kinase PLK1 (Homo sapiens) (P53350 whole entry): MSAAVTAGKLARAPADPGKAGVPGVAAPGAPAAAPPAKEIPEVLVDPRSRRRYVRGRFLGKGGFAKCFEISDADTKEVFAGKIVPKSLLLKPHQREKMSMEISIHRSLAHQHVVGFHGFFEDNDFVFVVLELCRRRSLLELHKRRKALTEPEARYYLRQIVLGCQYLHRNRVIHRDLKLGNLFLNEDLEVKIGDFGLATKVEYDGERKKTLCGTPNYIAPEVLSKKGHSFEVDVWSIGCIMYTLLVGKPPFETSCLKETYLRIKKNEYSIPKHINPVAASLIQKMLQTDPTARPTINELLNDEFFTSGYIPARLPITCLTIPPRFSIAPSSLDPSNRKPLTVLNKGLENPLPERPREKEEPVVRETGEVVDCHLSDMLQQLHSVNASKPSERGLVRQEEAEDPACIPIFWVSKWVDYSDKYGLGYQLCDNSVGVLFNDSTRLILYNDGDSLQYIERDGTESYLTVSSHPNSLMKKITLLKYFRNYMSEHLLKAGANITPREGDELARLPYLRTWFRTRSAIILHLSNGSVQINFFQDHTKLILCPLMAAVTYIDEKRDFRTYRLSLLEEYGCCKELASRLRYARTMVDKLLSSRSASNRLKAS

Compound | inhibition [1] [%] | inhibition [2] [%] | inhibition [3] [%] | inhibition [4] [%] | inhibition [5] [%] | inhibition [6] [%] | inhibition [7] [%] | inhibition [8] [%] | inhibition [9] [%] | inhibition [10] [%] | inhibition [11] [%] | inhibition [12] [%] | inhibition [13] [%] | inhibition [14] [%] | inhibition [15] [%] | inhibition [16] [%] | inhibition [17] [%] | inhibition [18] [%] | inhibition [19] [%] | inhibition [20] [%]
Nc1nc(-c2ccc(F)cc2)c(-c2ccc3ncccc3n2)s1 | 7.4 | 2.04 | 36 | 4.57 | 6.71 | 2.87 | 5.03 | 3.03 | 3.14 | 11.5 | 11.1 | 3.57 | 6.9 | 9.86 | 6.56 | 4.58 | 11.6 | 3.44 | 7.59 | 2.8
COc1cc2ncn(-c3cc(OCc4ccccc4C(F)(F)F)c(C(=O)N(C)C)s3)c2cc1OC | 2.1 | 0.82 | 4.81 | 0.75 | 2.7 | 1.08 | -2.22 | 2.1 | 0.24 | 0.62 | 3.25 | 3.97 | 3.34 | 4.69 | 1.1 | 0.79 | 15.2 | 4.5 | 3.31 | 1.31
